The text below walks through data of PubChem BioAssay (EPA / NIEHS).

Activity calls are given as the source filed them. How the source made its calls: active means hit-call score of the fitted dose curve at least 0.9, where 1 is the maximum; inactive means score below 0.9.

A word on the AC50: it is the midpoint of the concentration-response curve, whichever way the signal moves.

Assay [1] in a line: APR_HepG2_CellCycleArrest_24hr: Apredica 24-hour HepG2 Assay for Cell Cycle Arrest (AID 2282905).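 Further: cell cycle arrest scored as ratio of 2N to 4N nuclear DNA content.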 To be noted: imaging, actives raise or lower the signal. A digest of the protocol:
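Cell cycle arrest is scored from nuclear DNA content measured by high-content imaging of Hoechst 33342-stained HepG2 cells following 24-hour treatment at ten concentrations up to 200 uM, with DMSO as baseline.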

Assay [2] can be described thus: APR_HepG2_NuclearSize_24hr: Apredica 24-hour HepG2 Assay for Nuclear Size (AID 2282907). The settings on record: high-content imaging, actives raise or lower the signal. A digest of the protocol:
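Compounds in DMSO (final 0.5%) were added to human HepG2 hepatoma cells at ten concentrations up to 200 uM for 24 hr. Fixed nuclei were stained with Hoechst 33342, and nuclear diameter was quantified from automated images.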

The nature of assay [3]: APR_HepG2_CellLoss_24hr: Apredica 24-hour HepG2 Assay for Cell Loss (AID 2282908).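 On AC50: fit in both directions so a hit may be cell loss or gain.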 To be noted: high-content imaging. In a few lines:
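Cell number is quantified by fluorescence imaging of Hoechst 33342-stained nuclei following dosing at 0.39–200 uM in 0.5% DMSO. Curves are fitted in both directions from the DMSO baseline.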

Assay [4] is described as follows: APR_HepG2_MicrotubuleCSK_24hr: Apredica 24-hour HepG2 Assay for Microtubule CSK Stabilty (AID 2282909). To be noted: HepG2 microtubule cytoskeleton imaging, actives raise or lower the signal. A digest of the protocol:
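Steps: dose HepG2 for 24 h (0.39–200 uM, 0.5% DMSO); fix 30 min in 3.7% formaldehyde at room temperature; permeabilize; stain alpha-tubulin 60 min; image microtubule cytoskeleton at 20x. Signal change fitted in both directions relative to DMSO.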

Assay [5] in a line: APR_HepG2_MitoticArrest_24hr: Apredica 24-hour HepG2 Assay for Mitotic Arrest (AID 2282910). To be noted: high-content imaging, actives raise or lower the signal. A digest of the protocol:
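Compounds are dosed onto HepG2 cells across ten concentrations up to 200 uM for 24 hr. Cells are then fixed in 3.7% formaldehyde, permeabilised, and labelled for phospho-histone H3 and nuclei; images are scored by cell cycle analysis and fitted bidirectionally relative to DMSO.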

Assay [6] is described as follows: APR_HepG2_MitoMembPot_24hr: Apredica 24-hour HepG2 Assay for Mitochondrial Membrane Potential (AID 2282911). To be noted: imaging, actives raise or lower the signal. In a few lines: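 Human hepatoma HepG2 cultures received ten compound concentrations up to 200 uM for 24 hr. Membrane-potential dye signal, captured by automated fluorescence microscopy, was scored for gain or loss against DMSO controls.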

A short description of assay [7]: APR_HepG2_MitoMass_24hr: Apredica 24-hour HepG2 Assay for Mitochondrial Mass (AID 2282912). To be noted: high-content imaging, actives raise or lower the signal. A digest of the protocol:
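The liver line HepG2 was dosed in duplicate across a 0.39–200 uM series, with final DMSO held at 0.5% v/v, and harvested at 24 hr. High-content imaging measured mitochondrial dye staining.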

Assay [8] in a line: APR_HepG2_p53Act_24hr: Apredica 24-hour HepG2 Assay for p53 Activation (AID 2282913).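 Further: p53 protein immunofluorescence averaged per cell in HepG2 with Hoechst nuclei.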 The settings on record: high-content imaging, actives raise or lower the signal. A digest of the protocol:
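Automated fluorescence imaging quantifies p53 immunostaining in HepG2 cells after a 24 hr exposure (0.39–200 uM, duplicate, 0.5% DMSO). Nuclei are located by Hoechst 33342 staining.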

Assay [9] is described as follows: APR_HepG2_CellCycleArrest_72hr: Apredica 72-hour HepG2 Assay for Cell Cycle Arrest (AID 2282914). The settings on record: high-content imaging, actives raise or lower the signal. A digest of the protocol:
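Cell cycle arrest in HepG2 was scored from nuclear DNA content after 72 hr compound treatment (0.39–200 uM). Activity, either gain or loss, was fitted against the DMSO baseline.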

Assay [10] in a line: APR_HepG2_CellLoss_72hr: Apredica 72-hour HepG2 Assay for Cell Loss (AID 2282915). The settings on record: high-content imaging. In a few lines:
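Cell number comes from Hoechst 33342-labelled nuclei, imaged at 20x after 3.7% formaldehyde fixation. Dosing was 0.39–200 uM, ten concentrations in duplicate, 0.5% DMSO final, for 72 h. Bidirectional fit relative to DMSO baseline.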

Assay [11] can be described thus: APR_HepG2_P-H2AX_72hr: Apredica 72-hour HepG2 Assay for H2AX Phosphorylation (AID 2282916).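 Further: phospho-histone H2A.x immunostain intensity per cell marking DNA damage.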 The settings on record: imaging, actives raise or lower the signal. A digest of the protocol:
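Following 72 hr treatment with 0.39–200 uM compound, HepG2 cells were formaldehyde-fixed, permeabilized and stained for phospho-H2A.x; signal was measured by high-content imaging and fitted bidirectionally against DMSO controls.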

A short description of assay [12]: APR_HepG2_MitoMembPot_72hr: Apredica 72-hour HepG2 Assay for Mitochondrial Membrane Potential (AID 2282917). The settings on record: imaging, actives raise or lower the signal. In a few lines: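 Membrane potential read by MitoTracker Red CMXRos (250 nM, 30 min, pre-fixation) fluorescence imaging of HepG2 after 72 hr exposure. Ten concentrations, 0.39–200 uM, duplicate wells, 0.5% DMSO; fitted in both directions against DMSO baseline.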

The nature of assay [13]: APR_HepG2_MitoticArrest_72hr: Apredica 72-hour HepG2 Assay for Mitotic Arrest (AID 2282918). To be noted: high-content imaging, actives raise or lower the signal. A digest of the protocol: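 Mitotic arrest in HepG2 is scored from phospho-histone H3 staining after 72 hr dosing across 0.39–200 uM, with DMSO at 0.5% v/v. Nuclei are identified by Hoechst 33342 and fluorescence intensity is quantified per cell.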

A short description of assay [14]: APR_HepG2_MicrotubuleCSK_72hr: Apredica 72-hour HepG2 Assay for Microtubule CSK Stabilty (AID 2282919). The settings on record: HepG2 microtubule cytoskeleton, high-content imaging, actives raise or lower the signal. A digest of the protocol: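 Read-out is tubulin fluorescence intensity from high-content imaging of HepG2 cells, with nuclei identified by Hoechst 33342. Treatment lasts 72 h at 0.39–200 uM, and curves are fitted bidirectionally against the DMSO negative control.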

Assay [15] is described as follows: APR_HepG2_P-H2AX_24hr: Apredica 24-hour HepG2 Assay for H2AX Phosphorylation (AID 2282920). The settings on record: high-content imaging, actives raise or lower the signal. A digest of the protocol:
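Signal comes from a FITC-labeled secondary detecting phospho-histone H2A.x in fixed HepG2 cells, quantified by automated imaging at 20x. Dosing ran 24 hr across 0.39–200 uM with 0.5% v/v DMSO.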

Assay [16] in a line: APR_HepG2_StressKinase_72hr: Apredica 72-hour HepG2 Assay for Stress Kinase (AID 2282921). The settings on record: HepG2 stress kinase (phospho-c-Jun) imaging, actives raise or lower the signal. A digest of the protocol:
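Fluorescence intensity of Cy3-tagged anti-phospho-c-Jun antibody, quantified per cell from Hoechst-defined nuclei across six images per well, served as the read-out following 72 h exposure (0.39–200 uM, 0.5% v/v DMSO).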

Assay [17] in a line: APR_HepG2_StressKinase_24hr: Apredica 24-hour HepG2 Assay for Stress Kinase (AID 2282922). The settings on record: HepG2 stress kinase (phospho-c-Jun) imaging, actives raise or lower the signal. A digest of the protocol: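 HepG2, 24 hr dosing, 0.39–200 uM in duplicate, 0.5% DMSO; formaldehyde fix (3.7%), 0.5% Triton X-100; anti-phospho-c-Jun + Cy3 secondary, Hoechst counterstain; ArrayScan imaging; bidirectional curve fit vs DMSO baseline.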

A short description of assay [18]: APR_HepG2_p53Act_72hr: Apredica 72-hour HepG2 Assay for p53 Activation (AID 2282923).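 Further: average cellular p53 protein immunofluorescence intensity in HepG2 cells.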 To be noted: high-content imaging, actives raise or lower the signal. A digest of the protocol:
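HepG2 monolayers receive test compounds in duplicate at ten concentrations (0.39 through 200 uM) for 72 hr. They are then formaldehyde-fixed, antibody-labelled for p53, Hoechst-stained and imaged, with activity fitted bidirectionally versus DMSO.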

Assay [19] is described as follows: APR_HepG2_MitoMass_72hr: Apredica 72-hour HepG2 Assay for Mitochondrial Mass (AID 2282924).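 Further: MitoTracker Red CMXRos stain intensity per cell imaged as mitochondrial mass.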 To be noted: high-content imaging, actives raise or lower the signal. A digest of the protocol:
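HepG2, 72 hr cmpd, 10 conc 0.39–200 uM in dup, DMSO 0.5% v/v. MitoTracker Red CMXRos 250 nM 30 min pre-fix; formaldehyde 3.7% fix 30 min RT. HCS imaging, gain/loss fit vs DMSO.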

Assay [20] in a line: APR_HepG2_NuclearSize_72hr: Apredica 72-hour HepG2 Assay for Nuclear Size (AID 2282925). The settings on record: high-content imaging, actives raise or lower the signal. In a few lines: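 HepG2; cpd 0.39–200 uM, 10 conc, duplicate; 72 h; DMSO 0.5% v/v; fix 3.7% formaldehyde 30 min RT; Triton permeabilization; Hoechst 2 ug/mL; HCS imaging 20x; nuclear diameter; gain/loss fit vs DMSO.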

On to `COc1cccc([C@H](O)C2CCN(CCc3ccc(F)cc3)CC2)c1OC`, for which the AC50 in [1] is 75.2 µM (active); in assay [10] it was 105 µM (active); in [13], 102 µM (active); in assay [14] it was 103 µM (active). Further, the result in assay [2], in [3], in assay [4], in assay [5], in assay [6] and in assay [7] was inactive. Also, the molecule was classed as inactive in assay [8], in assay [9], in assay [11], in assay [12], in assay [15] and in assay [16]. In addition, the molecule was classed as inactive in assay [17], in assay [18], in [19] and in [20].
As for `CCCCOC(=O)c1ccc(O)cc1`, the call in [1], in assay [2], in assay [3], in assay [4], in assay [5] and in assay [6] was inactive. Moreover, the molecule was called inactive in assay [7], in assay [8], in [9], in assay [10], in assay [11] and in assay [12]. Moreover, the result in assay [13], in [14], in [15], in [17], in [18] and in assay [19] was inactive. In assay [20], the result was inactive.
Take `Clc1cc(Cl)c2c(c1)N=C1CCCCCN1C2`: the call in [1], in [2], in assay [3], in [4], in [5] and in [7] was inactive. In addition, the call in assay [8], in assay [9], in [10], in assay [11], in assay [12] and in assay [13] was inactive. For the same molecule, the molecule was classed as inactive in assay [14], in assay [15], in assay [17], in assay [18], in [19] and in assay [20]. The AC50 in assay [6] was 0.0248 µM (active).
Turning to `O=C(O)c1ccccc1C(=O)OCc1ccccc1`, the molecule was classed as inactive in assay [1], in assay [2], in assay [3], in assay [4], in assay [5] and in assay [6]. Besides, the outcome in assay [7], in [8], in [9], in [10], in assay [11] and in assay [12] was inactive. Further, the outcome in [13], in assay [14], in [15], in assay [16], in [17] and in [18] was inactive. Further, the molecule was classed as inactive in assay [19] and in assay [20].
For `Cc1occc1C(=O)Nc1ccc(C(=O)N2CCC(F)(F)/C(=C\C(=O)N3CCC(N4CCCCC4)CC3)c3ccccc32)cc1`, the AC50 in [1] was 34.9 µM (active); in assay [3], 16.2 µM (active); in assay [10], 12.3 µM (active); in assay [13], 20.7 µM (active); in assay [18], 29 µM (active). For the same molecule, the molecule was called inactive in assay [2], in assay [4], in assay [5], in [6], in assay [7] and in assay [8]. The molecule was classed as inactive in [9], in [11], in assay [12], in [14], in [15] and in assay [16]. For the same molecule, the outcome in assay [17], in assay [19] and in [20] was inactive.
Consider `CC/C(=C(/CC)c1ccc(O)cc1)c1ccc(O)cc1`, for which the AC50 was 20.9 µM (active) in [1]; 90.9 µM (active) in assay [3]; 50 µM (active) in [5]; 46 µM (active) in [7]; 33.8 µM (active) in assay [8]; 31.3 µM (active) in assay [9]. Moreover, the AC50 in assay [10] is 79.5 µM (active); in assay [11] it was 68 µM (active); in assay [12], 71.6 µM (active); in assay [13], 91.2 µM (active); in [15], 33.1 µM (active); in assay [16] it was 28.7 µM (active). Moreover, the AC50 in [18] is 74.1 µM (active). The result in assay [2], in assay [4], in [6], in [14], in [17] and in assay [19] was inactive. In addition, the result in [20] was inactive.
